The panel holds about 83,000 compounds, 20% with a hit somewhere; the sample as a whole holds those more often.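 In brief: 96-well plates, 48 h treatment, single concentration, percent growth endpoint.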 Active and inactive are the calls of the source. How the source made its calls: active means growth percent below 10; inactive means the rest.

The experiment has as its system MDA-MB-468 breast. Put plainly: NCI-60 one-dose screen, 48 h (100 = growth as untreated, 0 = no growth, -100 = all killed). The settings on record: 10 µM unless noted.
In the case of `Cc1ccccc1C(c1ccccc1)c1ccccc1C`, the growth was 50.3% (inactive).

Consider `CCN(CC)CC(=O)Nc1c(C)cc(C(=O)NN)cc1C`, for which the growth was 107% (inactive).

In the case of `c1ccc(C(Nc2ccccn2)(c2ccccc2)c2ccccc2)cc1`, the growth is 52.7% (inactive).

In the case of `C=CCN(/C=C1/C(=O)O[C@H](COC)[C@@]2(C)C1=C(O)C(=O)C1=C2[C@H](OC(C)=O)C[C@]2(C)C(=O)CC[C@@H]12)CC=C`, the growth is -32.2% (active).

With `CCc1c(C)c2ccc(O)c(-c3cc(-c4ccccc4)c(C#N)c(=O)[nH]3)c2oc1=O`, the growth is 102% (inactive).

In the case of `Cc1ccccc1CC(N)C(=O)O` (stereo not given), the growth was 117% (inactive).

In the case of `CCOC(=O)c1c(NCC(=O)Nc2ccc(Br)cc2)sc2c1CCCC2`, the growth is 7.05% (active).

Take `C=CCN1C(=O)/C(=C/C(=O)OC)S/C1=N\NC(=O)c1cc2ccc1/C=C\c1ccc(cc1)/C=C\2`: the growth was 76.3% (inactive).

Take `C#Cc1ccc(C(=O)NCc2ccc(/C=C/C(=O)c3nccn3C)cc2)cc1`: the growth was 18% (inactive).

Consider `CCOC(=O)C1=C(c2ccccc2)N=C2SC=C(c3cccc([N+](=O)[O-])c3)N2C1c1ccc(O)cc1` (stereo not given), for which the growth is 93.7% (inactive).

As for `COc1cc(-c2nn(-c3cccc(NC(=O)c4ccc(Cl)c(C(F)(F)F)c4)c3)cc2-c2ccncc2)ccc1Cl`, the growth is 54.4% (inactive).

With `Oc1c(CCl)cc(Cl)cc1Cc1cc(Cl)cc(Cc2cc(Cl)cc(CCl)c2O)c1O`, the growth was 18.8% (inactive).

Consider `CCCNC(=O)Oc1ccc(/C(=C(\C)c2ccccc2)c2ccc(OCCCN(C)C)cc2)cc1`, for which the growth was 83.4% (inactive).

On to `Nc1nc(N)c2c(n1)NC(c1ccc(Cl)cc1)CC(c1cccc(Nc3ccncc3)c1)=N2` (stereo not given), for which the growth was 57.4% (inactive).

`CS(=O)(=O)c1ccc(C(=O)Nc2ccc(Cl)c(-c3ccccn3)c2)c(Cl)c1`: the growth was 3.59% (active).

Turning to `Cc1cc(-c2ccccc2)c(C)n1Cc1ccc(Cl)cc1`, the growth is 27.7% (inactive).

Consider `COc1ccc(CCN2C(=O)/C(=C/c3ccc(C4Oc5ccccc5C5CC(c6ccccc6)=NN54)cc3)SC2=S)cc1` (stereo not given), for which the growth was 118% (inactive).

For `COc1cc2c3c(cc4c5c(ccc4c3c1OC)OCO5)N(CCN(C)C)C2=O`, the growth was -48.8% (active).

As for `COc1ccc2c(OCc3nnc4ccc(-c5ccccc5)nn34)ccnc2c1`, the growth is 97.2% [2.5 µM] (inactive).

As to `CCCCN(CCCC)C(=O)[C@H](CC)[C@@H]1CC[C@@H](C)[C@@H]([C@H](C)[C@@H](O)[C@@H](C)C(=O)[C@H](CC)C2O[C@]3(C=C[C@@H](O)[C@]4(CC[C@@](C)([C@H]5CC[C@](O)(CC)[C@H](C)O5)O4)O3)[C@H](C)C[C@@H]2C)O1` (stereo not given in full), the growth was -22.1% (active).

On to `O=C=NC(c1ccccc1)(c1ccccc1)c1ccccc1`, for which the growth is 118% (inactive).

In the case of `CCOP(=O)(OCC)OC[C@]12CCC(C)(C)C[C@H]1C1=CC[C@@H]3[C@@]4(C)C/C(=C\c5cccnc5)[C@H](OP(=O)(OCC)OCC)C(C)(C)[C@@H]4CC[C@@]3(C)[C@]1(C)CC2`, the growth was -0.445% (active).

With `Nc1c(C(=O)Nc2c(Cl)cccc2Cl)sc2nc3c(cc12)C(=O)CCC3`, the growth is -3.83% (active).

As to `Cc1cc(O)c(C2=NN(c3ccc(S(N)(=O)=O)cc3)C(c3ccccc3O)C2)cc1Cl` (stereo not given), the growth was 17.2% (inactive).

Turning to `Cc1ccccc1-c1cc(Cc2ccccc2O)c(=O)[nH]n1`, the growth was 170% (inactive).

For `Cc1cc2nc(CC(=O)c3ccccc3)c(=O)[nH]c2cc1C`, the growth was 103% (inactive).

Turning to `Cc1cc2nc(C(Cl)Cl)nc(-c3ccco3)n2n1`, the growth is -34% (active).

Regarding `CCCCN1CCN(c2ccc3nc(-c4ccc5nc(-c6ccc(C(F)(F)F)cc6)[nH]c5c4)[nH]c3c2)CC1`, the growth is -62.1% (active).

As to `Cn1c(=O)c2[nH]c(N/N=C/c3ccccc3Br)nc2n(C)c1=O`, the growth was 115% (inactive).

Take `CCCC1OC(c2ccco2)OCC1CC` (stereo not given): the growth was 118% (inactive).

Consider `CCOC(=O)C(C#N)Cc1ccccc1` (stereo not given), for which the growth was 115% (inactive).

As for `CCCc1cc2cc(-n3nc(C)c4c3CC(C)(C)CC4=O)cc(NC3CCC(O)CC3)c2c(=O)[nH]1` (stereo not given), the growth is -0.951% (active).

In the case of `COc1cc2c3c(c4c5ccccc5[nH]c4c2c(OC)c1OC)C(=O)N(O)C3=O`, the growth was 32.7% (inactive).

With `COc1ccc(Cl)c(Nc2nc3ccccc3nc2NS(=O)(=O)c2cccc(NC(=O)C(C)(C)N)c2)c1`, the growth is 21.5% (inactive).

Regarding `COC(=O)c1[nH]nc2c1C1(C(=O)N(C)c3ccccc31)C(C#N)=C(N)O2` (stereo not given), the growth was 97.5% (inactive).

In the case of `O=C1/C(=C/c2cccc3cnccc23)Cc2cc(F)ccc21`, the growth is 65.2% (inactive).

Consider `COc1cc(OC)c(S(N)(=O)=O)cc1C(=O)/C=C/c1ccc(C)cc1`, for which the growth was -36.2% (active).

Turning to `Nc1nc(Cl)nc2c1ncn2C1O[C@H](CO)[C@@H](O)[C@@H]1F` (stereo not given in full), the growth was 5.22% (active).

Regarding `OCCNc1nc(NCCO)nc(Nc2ccc(C3=NN(c4ccc(Cl)cc4)C(c4ccc(Cl)cc4)C3)cc2)n1` (stereo not given), the growth is 85.7% (inactive).

Regarding `O=C1NN(C(=O)c2ccc(O)cc2)C(c2ccccc2)=N/C1=C\c1cn(-c2ccccc2)nc1-c1ccccc1`, the growth is 110% (inactive).

Source of the values: PubChem BioAssay (NCI).
